The OligoGym collection
Note: reference of the scale not given here.

Each sequence was assayed against FGA (assay: pooled miR-30 sensor sort-seq; sequence = guide strand). Settings: shRNA.
TAGACTTCTGCACAGTTCTCTT was tested, and the sensor-assay potency score (higher = more potent) was -0.561. Sequence TTCAGTGATCCATCCATTCTTT has a sensor-assay potency score (higher = more potent) of -0.0325. TGTCTTTCCACAACCCTTGGGC gave a sensor-assay potency score (higher = more potent) of 0.289. TAAATTGTTTGCTGTAACTTGA gave a sensor-assay potency score (higher = more potent) of -0.0308. TATTGTTCTTCTGATATTCAAA was tested, and the sensor-assay potency score (higher = more potent) was -1.2.

Each sequence was assayed against FGF1 in the same assay as above. Settings: shRNA.
Work on TTTGGTGTCTGTGAGCCGTATA yielded a sensor-assay potency score (higher = more potent) of -0.694. For TTTCTGGCCATAGTGAGTCCGA, the sensor-assay potency score (higher = more potent) was -0.918. Work on TGAATGTGCTGGTCGCTCCTGT yielded a sensor-assay potency score (higher = more potent) of -0.0696. TTCTTGGATATATAGGTGTTGT showed a sensor-assay potency score (higher = more potent) of -1.22. For TCTGGCCATAGTGAGTCCGAGG, the sensor-assay potency score (higher = more potent) was -1.16. In the case of TAATGGTTCTCCTCCAGCCTTT, the sensor-assay potency score (higher = more potent) is reported as -0.798. In the case of AACAAGATTGCTTTCTGGCCAT, the sensor-assay potency score (higher = more potent) is reported as -0.264. Work on TTCTTCTCTGCATGCTTCTTGG yielded a sensor-assay potency score (higher = more potent) of -0.847. TTGGATATATAGGTGTTGTAAT gave a sensor-assay potency score (higher = more potent) of -0.998. TTTCCAGGAACAAACATTCCTC showed a sensor-assay potency score (higher = more potent) of -0.373. Sequence TTGCTTTCTGGCCATAGTGAGT has a sensor-assay potency score (higher = more potent) of -1.34. TAGTGAGTCCGAGGACCGCGTT gave a sensor-assay potency score (higher = more potent) of -1.55. In the case of TTCTCTGCATGCTTCTTGGATA, the sensor-assay potency score (higher = more potent) is reported as -0.722. TTGGGCTTCTTGTAATTCCCTG was tested, and the sensor-assay potency score (higher = more potent) was -0.211. With TGGGCTTCTTGTAATTCCCTGG the sensor-assay potency score (higher = more potent) was -0.134. Work on TTAAACTTCTCGGTCAGGGCTG yielded a sensor-assay potency score (higher = more potent) of -0.0976. AGGCAGATTAAACTTCTCGGTC was tested, and the sensor-assay potency score (higher = more potent) was -1.58. Sequence TAAACTTCTCGGTCAGGGCTGT has a sensor-assay potency score (higher = more potent) of 0.184. Sequence TCATTTGGTGTCTGTGAGCCGT has a sensor-assay potency score (higher = more potent) of -0.0568. In the case of TTGCAGCTCCCATTCTTCTTGA, the sensor-assay potency score (higher = more potent) is reported as -1.07. For TTTGCAGCTCCCATTCTTCTTG, the sensor-assay potency score (higher = more potent) was -0.462. In the case of TATATAGGTGTTGTAATGGTTC, the sensor-assay potency score (higher = more potent) is reported as -0.522. TTCCAGGAACAAACATTCCTCA gave a sensor-assay potency score (higher = more potent) of -0.434. Work on ATTTGGTGTCTGTGAGCCGTAT yielded a sensor-assay potency score (higher = more potent) of -0.909.

The sequences below were run against FGF23 in the same assay as above. Settings: shRNA.
TCTGATCTGATCATCAGGGCAC showed a sensor-assay potency score (higher = more potent) of 0.338. Work on ATCCTCTGATCTGATCATCAGG yielded a sensor-assay potency score (higher = more potent) of -1.39. TGGAACCTGCAGTTCTCCGGGT showed a sensor-assay potency score (higher = more potent) of -0.566. Work on TCCATGCAGAGGTATCTTCTGC yielded a sensor-assay potency score (higher = more potent) of -1.48. Work on TTCTGCTCATCACACCTGTAAT yielded a sensor-assay potency score (higher = more potent) of -1.67. Work on TTCTTGTGGATCTGCAGGTGGT yielded a sensor-assay potency score (higher = more potent) of -1.08. Sequence TTGCCTCTGAAATCCATGCAGA has a sensor-assay potency score (higher = more potent) of -1.09. TTGGAACCTGCAGTTCTCCGGG gave a sensor-assay potency score (higher = more potent) of 0.14. Work on AATGTTGCCTCTGAAATCCATG yielded a sensor-assay potency score (higher = more potent) of -1.53. Work on TATCTTCTGCTCATCACACCTG yielded a sensor-assay potency score (higher = more potent) of 0.064. In the case of TAATGGGTCACTGGCCATCGGG, the sensor-assay potency score (higher = more potent) is reported as -1.63.
